The source of these data is PubChem BioAssay (NCATS).

Assay [1] in a line: Primary qHTS for inhibitors of nuclear receptor binding SET domain protein 2 (NSD2) in an isogenic RCH-ACV NSD2 p.E1099K mutant (9B) (AID 1645876). Background: qHTS replaces the single test concentration by a dilution series.
Assay [2] can be described thus: Primary qHTS for inhibitors of nuclear receptor binding SET domain protein 2 (NSD2) in an RCH-ACV wild type WT cells (2C) (AID 1645877).

Molecules are shown by their SMILES. “And” between values parts separate entries of the source, which are not always exact repeats. Identical values can stand only once. Records with an inconclusive call do not appear. A number with no mark means an inactive call. The source made the active and inactive calls. Calls follow the shape of the dose curve; as a rule, active = well fitted curve in the direction sought with a large enough effect; inconclusive = small, poorly fitted or top-dose-only effect, or another doubt; inactive = no such curve, though single readings can be large; an effect the other way counts as inactive or inconclusive. Where a SMILES comes first, the peptide text is derived from it.
% is scaled to controls: 0 for no effect and ±100 for the full control effect; potency is read from the fitted curve at half-maximal effect.
Also: nearly all actives have a fitted effect of over 70% in size.

`C=C[C@](C)(CC/C=C(\C)C(=O)O)O[C@@H]1OC[C@H](O)[C@H](O)[C@H]1O`: the Potency result in assay [1] and in assay [2] was “inactive” each time.
Regarding `Cn1ccnc1CCOC(c1cc2nccc(C(=O)O)c2[nH]1)c1ccccc1Cl` (stereo unspecified), the Potency result in assay [1] and in assay [2] was “inactive” throughout.
Regarding `COC(=O)CC1(O)C(=O)Nc2ccccc21` (stereo unspecified), the Potency result in assay [1] and in assay [2] was “inactive” in each case.
In the case of `CC(C)CC(=O)OC[C@H]1O[C@@](COC(=O)CC(C)C)(O[C@H]2O[C@H](CO)[C@@H](O)[C@H](O)[C@H]2O)[C@@H](OC(=O)CC(C)C)[C@@H]1OC(=O)CC(C)C`, the Potency entry in assay [1] and in assay [2] was “inactive” throughout.
Regarding `CC(/C=C/C1(O)C(C)CC(O)CC1(C)C)OC1OC(CO)C(O)C(O)C1O` (stereo unspecified), the Potency result in assay [1] and in assay [2] was “inactive” in each case.
`CC1NC(=O)CNC(=O)C(C(C)C)NC(=O)C2CCCN2C(=O)C(C(C)C)NC(=O)C(Cc2c[nH]c3ccccc23)NC1=O` (stereo unspecified) (cyclo(GAWVPV); configuration not given here): the Potency entry in assay [1] and in assay [2] was “inactive” in each case.
For the compound `C[C@@H]1O[C@@H](O[C@H]2[C@H](O)[C@@H](C(=O)O)O[C@@H](O[C@H]3CC[C@@]4(C)C(CC[C@]5(C)C4CC=C4C6CC(C)(C)CC[C@]6(C(=O)O)CC[C@]45C)C3(C)C)[C@@H]2O[C@@H]2O[C@H](CO)[C@@H](O)[C@H](O)[C@H]2O)[C@H](O)[C@H](O)[C@H]1O` (stereo partly specified), in assay [1], the activity change, negative = viability loss is -6.46% [at 9.23 µM]. For the same compound, in assay [2], the activity change, negative = cell killing was -4.73% [at 9.23 µM].
As for `COc1ccc(/C=C/C(=O)O[C@@H]2[C@@H](OC(C)=O)[C@@H](OC(C)=O)[C@H](O[C@H]3[C@@H]4C=CO[C@@H](O[C@@H]5O[C@H](CO)[C@@H](O)[C@H](O)[C@H]5O)[C@@H]4[C@@]4(CO)O[C@@H]34)O[C@H]2C)cc1O`, the Potency entry in assay [1] and in assay [2] was “inactive” each time.
For the compound `CC1(C)CCC2(C(=O)OC3OC(COC4OC(CO)C(O)C(O)C4O)C(O)C(O)C3O)CCC3(C)C(=CCC4C5(C)CCC(O)C(C)(C(=O)O)C5CCC43C)C2C1O` (stereo unspecified), in assay [1], the activity change, negative = viability loss was 0.116% [at 9.23 µM]. Also, the outcome in assay [2] was “inactive [at 9.23 µM]”.
Consider `CC(C)=CCC/C(C)=C/CC/C(C)=C/CC[C@]1(C)CCc2cc(O)cc(C)c2O1`, for which the Potency entry in assay [1] and in assay [2] was “inactive” each time.
As to `C=CC1(C)C=C2C(=O)CC3C(C)(C)CCCC3(C(=O)O)C2(O)CC1` (stereo unspecified), the Potency entry in assay [1] and in assay [2] was “inactive” throughout.
On to `COc1cc2c(cc1O)C1(OC)Cc3ccc4c(c3C1N(C)CC2)OCO4` (stereo unspecified), for which the Potency result in assay [1] and in assay [2] was “inactive” each time.
`NCc1ccc(OCCCc2sc(-c3ccc4c(c3)/C(=N/Nc3nc5ccccc5s3)CCC4)nc2C(=O)O)cc1`: the Potency entry in assay [1] is “inactive”. In assay [2], the Potency was 5.15 µM (active).
`CC(=O)OC[C@]12[C@H](OC(C)=O)C(=O)[C@@H]3[C@@H](OC(C)=O)[C@@]14O[C@@]3(C)COC(=O)c1cccnc1[C@@H](C)[C@H](C)C(=O)O[C@@H]([C@H](OC(C)=O)[C@@H]2OC(C)=O)[C@]4(C)O`: the Potency result in assay [1] and in assay [2] was “inactive” in each case.
On to `CC1=CC(=O)OC(C)(CC(C)(O)C(=O)O)C1` (stereo unspecified), for which the Potency entry in assay [1] and in assay [2] was “inactive” in each case.
Consider `COC(=O)[C@@H]1C2CC3c4[nH]c5ccccc5c4CCN3CC2CC[C@@H]1O` (stereo partly specified), for which the Potency result in assay [1] and in assay [2] was “inactive” throughout.
`CC1(CO)CC[C@]2(C(=O)O[C@@H]3O[C@H](CO)[C@@H](O)[C@H](O)[C@H]3O)CC[C@]3(C)C(=CCC4[C@@]5(C)C[C@H](O)[C@H](O[C@@H]6OC[C@@H](O)[C@H](O)[C@H]6O)[C@@](C)(CO)C5CC[C@]43C)C2C1` (stereo partly specified): the activity change, negative = viability loss in assay [1] was 1.64% [at 9.23 µM]. The outcome in assay [2] is “inactive [at 9.23 µM]”.
Consider `CC12CCC3c4ccc(O)cc4CCC3C1CCC2OC1OC(C(=O)O)C(O)C(O)C1O` (stereo unspecified), for which the Potency result in assay [1] and in assay [2] was “inactive” each time.
Consider `CC(C)=CCc1ccc(Oc2c(O)cc(C)cc2CO)c(C(=O)O)c1O`, for which the Potency result in assay [1] and in assay [2] was “inactive” throughout.
As for `CC(=O)N(O)CCCCCN1C(=O)CCC1=O`, the Potency result in assay [1] and in assay [2] was “inactive” in each case.
With `COC(=O)[C@]12C(=O)C(C)=C(O)[C@@]1(C)C(C)=CC1[C@@]34CC[C@@H](OC(C)=O)C(C)(C)C3[C@H](C[C@]12C)OC4=O` (stereo partly specified), the Potency result in assay [1] and in assay [2] was “inactive” in each case.
With `C=C1CCC2C(C)(C)CC(=O)CC2(C)C1CCC(C)CCOC(C)=O` (stereo unspecified), the Potency result in assay [1] and in assay [2] was “inactive” in each case.
`C[C@@H]1O[C@@H](O[C@@H]2[C@@H](O)[C@@H](O)[C@H](O[C@@H]3[C@@H](O)[C@@H](O[C@]4(CO)O[C@H](CO)[C@@H](O)[C@@H]4OC(=O)/C=C/c4ccc(O)cc4)O[C@H](CO)[C@H]3OC(=O)/C=C/c3ccc(O)cc3)O[C@H]2C)[C@H](O)[C@H](O)[C@H]1O`: the outcome in assay [1] is “inactive [at 9.23 µM]”. Further, the activity change, negative = cell killing in assay [2] is 1.92% [at 9.23 µM].
`CCC(C)(O)C(O)C(=O)OCc1ccc(O[C@@H]2O[C@H](CO)[C@@H](O)[C@H](O)[C@H]2O)c(OC)c1` (stereo partly specified): the Potency result in assay [1] and in assay [2] was “inactive” each time.
Take `CC(=O)OC(CSC1CCC(=O)OC(C)CCC(=O)C1)C(=O)O` (stereo unspecified): the Potency entry in assay [1] and in assay [2] was “inactive” throughout.
Regarding `CCOc1cc2ncc(C#N)c(Nc3ccc(OCc4ccccn4)c(Cl)c3)c2cc1NC(=O)/C=C/CN(C)C`, the Potency in assay [1] is 282 nM (active) and 1.32 µM (active); in assay [2] it was 282 nM (active) and 833 nM (active).
For `C[C@@H]1O[C@@H](OC[C@H]2O[C@@H](OCC3CCC4CC3C4(C)C)[C@H](O)[C@@H](O)[C@@H]2O)[C@H](O)[C@H](O)[C@H]1O` (stereo partly specified), the Potency result in assay [1] and in assay [2] was “inactive” throughout.
Regarding `CC1(C)CC[C@]2(C(=O)O)CC[C@]3(C)C(=CCC4[C@@]5(C)C[C@@H](O)[C@H](O)C(C)(C)C5CC[C@]43C)[C@@H]2[C@@H]1O` (stereo partly specified), the Potency result in assay [1] and in assay [2] was “inactive” throughout.
In the case of `CC(C)=CC/C=C(/C)[C@H]1CC[C@]2(C)[C@@H]1[C@H](O)CC1[C@@]3(C)CC[C@H](O)C(C)(C)[C@@H]3[C@@H](O[C@@H]3O[C@H](CO)[C@@H](O)[C@H](O)[C@H]3O[C@@H]3O[C@@H](C)[C@H](O)[C@@H](O)[C@H]3O)C[C@]12C` (stereo partly specified), the Potency entry in assay [1] and in assay [2] was “inactive” throughout.
For `C/C1=C\C[C@H](O[C@@H]2O[C@H](CO)[C@@H](O)[C@H](O)[C@H]2O)/C(C)=C/[C@H]2OC(=O)[C@H](C)[C@@H]2CC1`, the Potency entry in assay [1] and in assay [2] was “inactive” each time.
In the case of `C/C=C(\C)C(=O)O[C@@H]1CC2[C@@H](CC=C3C[C@@H](O[C@H]4C[C@H](OC)[C@H](O[C@H]5C[C@H](OC)[C@H](O[C@H]6C[C@H](OC)[C@H](O[C@H]7C[C@@H](OC)[C@H](O[C@@H]8O[C@H](CO)[C@@H](O)[C@H](O)[C@H]8O)[C@@H](C)O7)[C@@H](C)O6)[C@@H](C)O5)[C@@H](C)O4)CC[C@@]32C)[C@@]2(O)CC[C@H](C(C)=O)[C@@]12C` (stereo partly specified), the activity change, negative = viability loss in assay [1] is -12.3% [at 9.23 µM]. The activity change, negative = cell killing in assay [2] was -18.8% [at 9.23 µM].
Regarding `CC(C)CNC(=O)/C=C/CCCCc1ccc2c(c1)OCO2`, the Potency entry in assay [1] and in assay [2] was “inactive” each time.
As for `CCCCC(=O)OCC(=O)[C@]1(O)Cc2c(O)c3c(c(O)c2[C@@H](O[C@H]2C[C@H](NC(=O)C(F)(F)F)[C@H](O)[C@H](C)O2)C1)C(=O)c1c(OC)cccc1C3=O`, the Potency in assay [1] was 263 nM (active); in assay [2], 0.166 µM (active).
`COc1cc(O[C@@H]2O[C@H](CO)[C@@H](O)[C@H](O)[C@H]2O)c(CCC(=O)OC[C@H]2O[C@@H](Oc3cc(OC)c(C4OC(=O)C(C)(O)C4O)cc3CCC(=O)O)[C@H](O)[C@@H](O)[C@@H]2O)cc1C1OC(=O)C(C)(O)C1O` (stereo partly specified): in assay [1], the activity change, negative = viability loss was -2.96% [at 9.23 µM]. In addition, the activity change, negative = cell killing in assay [2] is -6.02% [at 9.23 µM].
Turning to `CO[C@@H]1CC[C@H](OC[C@]2(COC(=O)c3ccc(C)[nH]3)[C@H](OC(C)=O)CC[C@@]3(C)[C@@H]4CC=C(C)[C@@H](C5=C(O)C(=O)OC5O)[C@]4(C)CC[C@@H]32)O[C@H]1C` (stereo partly specified), the Potency result in assay [1] and in assay [2] was “inactive” in each case.
With `COC(=O)CC[C@@H](C)[C@H]1CC[C@H]2[C@@H]3CC(=O)[C@H]4C[C@H](OC(C)=O)CC[C@]4(C)[C@H]3CC[C@]12C`, the Potency entry in assay [1] and in assay [2] was “inactive” throughout.
`CC(C)CC(=O)n1cc(C(N)=O)c(=O)cc1C(O)c1ccccc1` (stereo unspecified): the Potency entry in assay [1] and in assay [2] was “inactive” in each case.
As for `C=C1C(=O)O[C@H]2[C@H]1[C@@H](OC(=O)C(C)CO)C[C@@]1(C)[C@H](O)CCC(=O)[C@H]21` (stereo partly specified), the Potency entry in assay [1] and in assay [2] was “inactive” in each case.
With `C/C(=C/CCC(CO)C1CCC2(C)C3CCC4C(C)(C)C(OC5OC(CO)C(O)C(O)C5O)CC(O)C45CC35CCC12C)COC1OC(CO)C(O)C(O)C1O` (stereo unspecified), the Potency result in assay [1] and in assay [2] was “inactive” throughout.
For the compound `CC(=O)N[C@H]1[C@H](O[C@H]2CC[C@@]3(C)C(CC[C@]4(C)C3CC=C3C5CC(C)(C)CC[C@]5(C(=O)O)[C@H](O[C@@H]5O[C@H](CO)[C@@H](O)[C@H](O)[C@H]5O)C[C@]34C)C2(C)C)O[C@H](CO[C@@H]2OC[C@H](O)[C@H](O)[C@H]2O[C@@H]2OC[C@@H](O)[C@H](O)[C@H]2O)[C@@H](O)[C@@H]1O` (stereo partly specified), the activity change, negative = viability loss in assay [1] is -9.03% [at 9.23 µM]. The activity change, negative = cell killing in assay [2] is -14.8% [at 9.23 µM].
Turning to `OCC1=CC[C@@H]2C=CO[C@@H](O[C@@H]3O[C@H](CO)[C@@H](O)[C@H](O)[C@H]3O)[C@H]12`, the Potency entry in assay [1] and in assay [2] was “inactive” throughout.
Consider `CC1OC(OC2C(CO)OC(OCC3OC(OC(=O)C45CCC(C)(C)CC4C4=CCC6C7(C)CCC(OC8OC(C(=O)O)C(O)C(OC9OC(CO)C(O)C(O)C9O)C8O)C(C)(C)C7CCC6(C)C4(C)CC5)C(O)C(O)C3O)C(O)C2O)C(O)C(O)C1O` (stereo unspecified), for which the activity change, negative = viability loss in assay [1] is 0.172% [at 9.23 µM]. Also, in assay [2], the activity change, negative = cell killing is -4.23% [at 9.23 µM].
As for `CC1=CC[C@]2(C(=O)O[C@@H]3O[C@H](CO[C@@H]4O[C@H](CO)[C@@H](O[C@@H]5O[C@@H](C)[C@H](O)[C@@H](O)[C@H]5O)[C@H](O)[C@H]4O)[C@@H](O)[C@H](O)[C@H]3O)CC[C@]3(C)C(CCC4[C@@]5(C)C[C@@H](O)[C@H](O)[C@@](C)(CO)C5CC[C@]43C)C2C1C` (stereo partly specified), the outcome in assay [1] and in assay [2] was “inactive [at 9.23 µM]” throughout.
